Laboratory results from ChEMBL document CHEMBL3988442, “University of Dundee, Small-Polar-MMV Screening Library” (2021).
Several values for one entry are separate records, joined by “and”; a condition that tells them apart may be missing. Equal values may be shown once. For some assays here: Results with a measured potency or affinity are listed apart.

Assays:
Design in all cases: scale not given: direction of the effect not stated beside the values
[1] = biological target: Protein translocase subunit SecA (Escherichia coli (strain K12)) (UniProt P10408); test: Assay to Identify E. coli SecA ATPase Inhibitors; assay type: functional; conditions: 30 µM
Sequence of Protein translocase subunit SecA (Escherichia coli (strain K12)) (P10408 whole entry): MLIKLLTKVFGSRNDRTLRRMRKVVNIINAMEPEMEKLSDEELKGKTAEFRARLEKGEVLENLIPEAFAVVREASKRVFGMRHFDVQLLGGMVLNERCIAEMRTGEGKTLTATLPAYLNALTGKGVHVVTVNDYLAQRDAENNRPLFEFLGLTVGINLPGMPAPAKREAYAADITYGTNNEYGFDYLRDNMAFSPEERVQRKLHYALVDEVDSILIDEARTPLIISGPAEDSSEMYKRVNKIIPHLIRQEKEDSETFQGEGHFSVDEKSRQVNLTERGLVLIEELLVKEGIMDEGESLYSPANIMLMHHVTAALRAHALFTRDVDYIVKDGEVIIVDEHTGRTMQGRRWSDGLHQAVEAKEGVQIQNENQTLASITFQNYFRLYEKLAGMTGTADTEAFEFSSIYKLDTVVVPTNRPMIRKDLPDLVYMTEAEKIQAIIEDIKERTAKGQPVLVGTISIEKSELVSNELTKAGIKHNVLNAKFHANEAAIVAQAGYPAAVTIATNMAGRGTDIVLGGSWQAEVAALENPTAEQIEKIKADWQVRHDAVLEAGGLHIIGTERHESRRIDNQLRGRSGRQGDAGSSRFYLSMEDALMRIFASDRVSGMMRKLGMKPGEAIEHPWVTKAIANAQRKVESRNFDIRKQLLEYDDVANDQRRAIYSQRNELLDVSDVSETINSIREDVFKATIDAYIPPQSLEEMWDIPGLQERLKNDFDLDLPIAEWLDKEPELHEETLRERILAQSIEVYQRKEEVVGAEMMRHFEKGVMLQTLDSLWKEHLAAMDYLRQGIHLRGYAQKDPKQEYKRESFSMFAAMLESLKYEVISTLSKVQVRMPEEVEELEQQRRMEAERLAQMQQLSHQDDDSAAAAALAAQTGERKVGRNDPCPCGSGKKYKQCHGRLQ

[2] = biological target: T1, Ubiquitin-activating enzyme e1, putative (Leishmania donovani (strain BPK282A1)) (UniProt E9BSI1); test: Leishmania donovani Ubiquitin Activating Enzyme (LdE1); assay type: functional; conditions: 30 µM
T1 sequence (whole entry): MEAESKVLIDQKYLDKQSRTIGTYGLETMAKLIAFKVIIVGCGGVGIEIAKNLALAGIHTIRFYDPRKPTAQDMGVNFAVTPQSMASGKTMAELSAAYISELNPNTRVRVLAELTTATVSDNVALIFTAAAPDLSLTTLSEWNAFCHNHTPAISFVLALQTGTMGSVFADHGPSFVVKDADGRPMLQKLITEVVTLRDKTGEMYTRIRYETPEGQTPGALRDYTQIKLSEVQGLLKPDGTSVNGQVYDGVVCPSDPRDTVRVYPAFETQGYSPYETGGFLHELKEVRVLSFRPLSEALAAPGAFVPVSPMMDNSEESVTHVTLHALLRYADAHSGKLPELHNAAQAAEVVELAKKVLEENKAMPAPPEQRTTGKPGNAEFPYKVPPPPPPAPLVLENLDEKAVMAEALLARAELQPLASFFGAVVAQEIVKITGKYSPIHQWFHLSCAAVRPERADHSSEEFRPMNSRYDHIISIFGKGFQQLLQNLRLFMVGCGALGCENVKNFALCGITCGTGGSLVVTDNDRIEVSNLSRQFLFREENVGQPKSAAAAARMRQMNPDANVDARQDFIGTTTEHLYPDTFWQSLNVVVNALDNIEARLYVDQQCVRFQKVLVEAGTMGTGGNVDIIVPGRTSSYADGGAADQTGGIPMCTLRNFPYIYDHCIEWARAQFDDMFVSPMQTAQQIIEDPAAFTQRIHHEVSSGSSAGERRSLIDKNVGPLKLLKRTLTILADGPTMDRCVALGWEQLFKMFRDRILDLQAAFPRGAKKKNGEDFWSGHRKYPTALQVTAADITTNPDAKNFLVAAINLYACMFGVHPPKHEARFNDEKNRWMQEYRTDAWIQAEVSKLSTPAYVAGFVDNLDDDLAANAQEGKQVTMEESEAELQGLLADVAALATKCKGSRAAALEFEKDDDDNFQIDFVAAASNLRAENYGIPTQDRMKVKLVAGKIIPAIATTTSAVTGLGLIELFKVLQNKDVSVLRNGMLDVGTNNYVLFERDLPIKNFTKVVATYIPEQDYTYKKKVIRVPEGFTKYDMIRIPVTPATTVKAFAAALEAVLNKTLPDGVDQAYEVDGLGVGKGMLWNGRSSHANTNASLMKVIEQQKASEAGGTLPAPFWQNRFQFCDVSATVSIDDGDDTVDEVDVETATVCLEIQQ

[3] = biological target: AMP-activated protein kinase, AMPK (Homo sapiens) (UniProt P54646+O43741+P54619+Q9UGJ0+Q9Y478+Q13131+Q9UGI9); test: AMP-dependent Kinase enzyme assay. An in vitro enzyme assay that detects ADP turnover that is directly proportional to AMPK activity. This uses naive AMPK that is activated during the assay with MK-8722; assay type: functional; conditions: 30 µM
[4] = biological target: Sialic acid-binding Ig-like lectin 9 (Homo sapiens) (UniProt Q9Y336); test: Hs-Siglec9 ALPHAscreen SOP 20170721; conditions: 10 µM
Sequence of Sialic acid-binding Ig-like lectin 9 (Homo sapiens) (Q9Y336 whole entry): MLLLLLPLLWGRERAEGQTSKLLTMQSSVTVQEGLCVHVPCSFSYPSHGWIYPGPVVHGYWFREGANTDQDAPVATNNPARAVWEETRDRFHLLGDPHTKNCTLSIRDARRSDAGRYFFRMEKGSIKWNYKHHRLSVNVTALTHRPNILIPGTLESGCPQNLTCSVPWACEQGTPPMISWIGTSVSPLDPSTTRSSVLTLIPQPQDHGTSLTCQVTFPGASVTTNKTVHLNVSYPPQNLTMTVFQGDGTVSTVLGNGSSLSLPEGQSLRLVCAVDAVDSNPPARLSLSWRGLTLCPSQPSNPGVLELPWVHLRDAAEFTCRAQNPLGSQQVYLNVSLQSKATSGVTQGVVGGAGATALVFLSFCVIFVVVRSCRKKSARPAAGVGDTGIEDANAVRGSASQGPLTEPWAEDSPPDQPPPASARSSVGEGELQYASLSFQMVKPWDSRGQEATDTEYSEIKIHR

Trypanosoma cruzi = test: Trypanosoma cruzi phosphomannomutase and mannose-1-phosphate guanylyltransferase assay; assay type: functional; conditions: 10 µM
[5] = biological target: T2, Arginase-2, mitochondrial (Homo sapiens) (UniProt P78540); test: in vitro enzyme assay to detect the production of urea directly proportional to the activity of Arginase II; assay type: functional; conditions: 33.3 µM; also: in the data most compounds retested in dose-response had high values
T2 sequence (whole entry): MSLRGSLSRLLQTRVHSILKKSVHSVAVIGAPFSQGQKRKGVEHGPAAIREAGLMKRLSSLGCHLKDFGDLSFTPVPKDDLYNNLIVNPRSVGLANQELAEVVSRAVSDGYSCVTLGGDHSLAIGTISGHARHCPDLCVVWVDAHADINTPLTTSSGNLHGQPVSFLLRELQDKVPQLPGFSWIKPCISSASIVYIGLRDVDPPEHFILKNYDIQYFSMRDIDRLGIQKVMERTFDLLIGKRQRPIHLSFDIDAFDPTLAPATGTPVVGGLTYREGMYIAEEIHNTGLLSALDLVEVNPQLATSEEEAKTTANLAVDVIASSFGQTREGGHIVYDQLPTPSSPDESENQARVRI

[6] = biological target: T3, Proteasome subunit beta (Trypanosoma cruzi) (UniProt O96673); test: Trypanosoma cruzi proteasome chymotrypsin-like activity (TcProtChymo) assay.; also: in the data most compounds retested in dose-response had high values; assay type: functional; conditions: 9.37 µM
T3 sequence (whole entry): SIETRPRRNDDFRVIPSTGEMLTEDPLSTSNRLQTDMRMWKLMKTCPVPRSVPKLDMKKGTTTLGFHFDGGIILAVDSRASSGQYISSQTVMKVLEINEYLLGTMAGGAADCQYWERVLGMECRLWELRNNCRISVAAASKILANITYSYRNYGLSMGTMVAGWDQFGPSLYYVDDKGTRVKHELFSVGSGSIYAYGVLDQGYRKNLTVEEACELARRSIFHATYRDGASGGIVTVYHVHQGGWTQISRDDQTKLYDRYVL

N/A = test: Trypanosoma cruzi proteasome luciferase counter-screen; assay type: functional; conditions: 9.37 µM
Homo sapiens = species: Homo sapiens; test: To identify inhibition of the IFN signalling (Jak-Stat) pathway via expression of an eGFP reporter gene under the control of an IFN-stimulated response element (ISRE) containing MxA promoter.; assay type: functional; conditions: 30 µM
[7] = biological target: T4, Tyrosyl-tRNA synthetase, putative (Trypanosoma cruzi (strain CL Brener)) (UniProt Q4DSP6); test: Trypanosoma cruzi tyrosyl tRNA synthetase (TcYRS) _High Tyrosine SOP; assay type: functional; conditions: 30 µM; also: in the data most compounds retested in dose-response had high values
T4 sequence (whole entry): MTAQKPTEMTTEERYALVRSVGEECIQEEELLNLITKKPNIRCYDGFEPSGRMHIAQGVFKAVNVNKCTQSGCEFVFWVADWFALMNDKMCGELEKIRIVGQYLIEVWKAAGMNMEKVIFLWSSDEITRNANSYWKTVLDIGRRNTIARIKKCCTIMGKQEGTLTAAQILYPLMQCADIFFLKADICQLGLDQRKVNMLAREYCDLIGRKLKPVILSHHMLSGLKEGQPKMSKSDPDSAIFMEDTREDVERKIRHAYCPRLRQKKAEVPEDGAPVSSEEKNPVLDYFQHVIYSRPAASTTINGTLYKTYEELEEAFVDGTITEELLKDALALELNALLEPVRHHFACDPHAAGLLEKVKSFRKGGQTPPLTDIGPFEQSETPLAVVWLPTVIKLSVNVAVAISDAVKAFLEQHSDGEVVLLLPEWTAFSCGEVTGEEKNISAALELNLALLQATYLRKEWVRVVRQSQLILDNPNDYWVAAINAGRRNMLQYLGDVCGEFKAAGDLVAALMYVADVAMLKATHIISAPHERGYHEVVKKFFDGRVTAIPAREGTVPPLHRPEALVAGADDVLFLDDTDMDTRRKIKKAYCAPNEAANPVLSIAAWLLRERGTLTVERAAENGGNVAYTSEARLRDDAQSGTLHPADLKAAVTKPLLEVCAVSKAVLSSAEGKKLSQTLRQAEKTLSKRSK

[8] = biological target: T4, Tyrosyl-tRNA synthetase, putative (Trypanosoma cruzi (strain CL Brener)); test: Trypanosoma cruzi tyrosyl tRNA synthetase (TcYRS) SOP; assay type: functional; conditions: 30 µM
[9] = biological target: Chromo domain-containing protein 1 (Saccharomyces cerevisiae (strain ATCC 204508 / S288c) (Baker's yeast)) (UniProt P32657); test: ScCHD-1 Enzyme Inhibition Assay; assay type: functional; conditions: 30 µM; also: in the data most compounds retested in dose-response had high values
Sequence of Chromo domain-containing protein 1 (Saccharomyces cerevisiae (strain ATCC 204508 / S288c) (Baker's yeast)) (P32657 whole entry, the tested form may be a part): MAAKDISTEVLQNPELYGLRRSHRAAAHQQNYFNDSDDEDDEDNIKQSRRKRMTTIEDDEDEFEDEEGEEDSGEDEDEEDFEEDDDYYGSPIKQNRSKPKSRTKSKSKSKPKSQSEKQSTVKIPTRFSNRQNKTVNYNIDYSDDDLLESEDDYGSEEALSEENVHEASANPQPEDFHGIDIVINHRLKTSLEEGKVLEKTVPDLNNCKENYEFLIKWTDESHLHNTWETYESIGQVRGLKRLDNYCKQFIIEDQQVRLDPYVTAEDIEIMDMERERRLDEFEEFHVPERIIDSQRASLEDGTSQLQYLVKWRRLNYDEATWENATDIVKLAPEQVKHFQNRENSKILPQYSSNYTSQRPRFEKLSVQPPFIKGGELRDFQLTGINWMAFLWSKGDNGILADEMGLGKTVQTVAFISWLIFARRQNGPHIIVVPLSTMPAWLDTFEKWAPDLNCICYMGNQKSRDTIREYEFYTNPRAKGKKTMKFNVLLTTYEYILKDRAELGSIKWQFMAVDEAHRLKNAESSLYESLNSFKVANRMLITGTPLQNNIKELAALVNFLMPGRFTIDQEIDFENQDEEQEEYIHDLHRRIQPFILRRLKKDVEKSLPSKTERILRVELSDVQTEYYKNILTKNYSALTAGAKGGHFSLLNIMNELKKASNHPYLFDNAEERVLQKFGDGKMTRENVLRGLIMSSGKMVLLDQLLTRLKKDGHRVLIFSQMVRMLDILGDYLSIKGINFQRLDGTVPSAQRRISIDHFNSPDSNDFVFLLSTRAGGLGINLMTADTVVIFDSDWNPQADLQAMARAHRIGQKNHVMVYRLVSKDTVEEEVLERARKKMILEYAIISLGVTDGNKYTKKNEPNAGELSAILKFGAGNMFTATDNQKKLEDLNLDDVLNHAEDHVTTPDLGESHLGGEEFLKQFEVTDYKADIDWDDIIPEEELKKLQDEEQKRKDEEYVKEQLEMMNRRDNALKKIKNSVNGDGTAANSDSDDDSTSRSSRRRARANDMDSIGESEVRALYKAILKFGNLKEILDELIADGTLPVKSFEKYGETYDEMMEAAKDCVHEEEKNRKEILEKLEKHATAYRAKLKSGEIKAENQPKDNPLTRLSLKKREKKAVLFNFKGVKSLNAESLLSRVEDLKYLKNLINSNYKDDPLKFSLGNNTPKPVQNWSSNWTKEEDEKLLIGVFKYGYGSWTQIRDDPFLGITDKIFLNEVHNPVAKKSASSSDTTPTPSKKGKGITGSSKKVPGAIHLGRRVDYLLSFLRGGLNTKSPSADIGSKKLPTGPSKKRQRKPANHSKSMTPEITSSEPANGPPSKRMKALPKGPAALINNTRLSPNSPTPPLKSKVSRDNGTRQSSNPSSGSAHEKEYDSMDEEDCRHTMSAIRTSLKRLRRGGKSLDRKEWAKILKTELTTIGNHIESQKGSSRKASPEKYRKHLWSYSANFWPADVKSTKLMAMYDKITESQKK

Structure (SMILES) | Percent Effect [1] [%] | Percent Effect [2] [%] | Percent Effect [3] [%] | Percent Effect [4] [%] | Percent Effect (Trypanosoma cruzi) [%] | Percent Effect [5] [%] | Percent Effect [6] | Percent Effect (N/A) | Percent Effect (Homo sapiens) [%] | Percent Effect [7] [%] | Percent Effect [8] [%] | Percent Effect [9] [%]
Cc1cnn(C2CN(CC(=O)NCc3ccccn3)C2)c1 | 0.391 | 26.3 | -12.2 | -9.97 | 7.56 | -4.32 | 63.5% and 62% and 58.8% | 11.6% and 13.6% | -8.2 | 17.2 | 25.9 | -5.97
O=C(CC1CN(Cc2ccccc2)CCO1)Nc1ccccc1F (stereo not given) | -4.53 | 21.6 | -4.08 | 3.88 | 2.15 | 4.17 | 64.1% and 65% and 65.1% | 32.6% and 32.9% | 4.52 | 8.91 | 15.8 | -1.97
O=C(O)c1ccc(F)c(S(=O)(=O)Nc2ccc(-n3cccn3)c(Cl)c2)c1 | -5.92 | -2.67 | -7.61 | -0.566 | -2.63 | 0 | 16.3% and 16.5% and 41.1% | 15.6% and 20.6% | -13.3 | -1.64 | 1.24 | -4.16
CC(Cn1cccn1)NCc1csc(-c2ccccc2F)n1 (stereo not given) | -1.44 | -5.41 | -14.2 | 7.22 | 3.87 | -4.41 | 90.3% and 88.1% and 85% | 59.5% and 61% | 13.2 | 1.48 | 11.1 | -4.62
Cc1ccc(C)c(C(NC(=O)C2CC2)c2cccnc2)c1 (stereo not given) | 0.279 | 18.2 | -0.34 | -7.55 | 4.24 | -1.94 | 32.4% and 20.1% and 20.4% | 21.2% and 15.5% | 6.26 | 4.23 | 8.97 | -10.3
Cc1ccc(S(=O)(=O)Nc2ccc(-n3cccc3C(=O)O)c(C)c2)s1 | -4.28 | 5.26 | 12.2 | 2.35 | -5.55 | 9.47 | 29.7% and 25.9% and 32.3% | 14.7% and 12.8% | -7.51 | -9.57 | -15.6 | 4.9
Cc1ccc(-c2cc(C(=O)NC(C)C(=O)N3CCCCC3)on2)cc1 (stereo not given) | -6.75 | 13.2 | 6.88 | 1.96 | 4.19 | 5.92 | 34.9% and 32.7% and 30.8% | 29.4% | 10.4 | 2.13 | 10.4 | -6.32
CC(O)CNCc1ccc(OCc2ccc3c(c2)OCCO3)cc1 (stereo not given) | 0.112 | 10.5 | 0.644 | -9.17 | -3.6 | -2.37 | 61.5% and 58.6% and 62.4% | 31.4% and 28.6% | -4.62 | 1.06 | 5.2 | -3.79
Cc1cc(C(C)C(=O)N2CCCN(Cc3cscn3)CC2)c(C)o1 (stereo not given) | -0.889 | 21.1 | -6.33 | 21.4 | 1.5 | -4.98 | 31.9% and 34.8% and 34.4% | 4.24% and 9.24% | 23.1 | 3.43 | 17.1 | -9.64
Cn1cc(-c2cnc(N3CCCC3)nc2)cc1C(=O)O | -4.18 | 8.11 | 4.07 | 6.18 | 6.05 | 22.9 | 95.3% and 96.7% and 97.6% | 80% and 80.9% | -5.85 | 5.94 | 13.4 | -8.33
O=C(c1ccncc1F)N1CCc2ncnc(-c3ccncc3)c2CC1 | -6.29 | 5.41 | -2.05 | -1.21 | -5.38 | -0.955 | 10.7% | – | 14 | 1.08 | 7.69 | 0.761
CC(C1CC1)N(C)C(=O)c1cnc(-c2ccc3c(c2)OCO3)s1 (stereo not given) | -5.81 | 0 | 11.9 | 0.585 | -3.33 | -1.82 | 68.6% and 72.1% and 62.6% | 34.7% and 35.5% | 12.2 | -2.15 | -2.5 | -10.2
CCn1ccnc1CN1CCN(C(C)C(=O)NC2CCCCC2)CC1 (stereo not given) | -6.02 | 5.26 | -1.96 | -3.82 | -7.71 | 0.766 | 5.68% | – | 24.7 | -3.43 | -4.88 | 5.81
COc1ccc(Cl)cc1C(=O)N1CCOC2(CNCCOC2)C1 (stereo not given) | -5.73 | -2.7 | 0.241 | -0.752 | -3.86 | -1.43 | 7.59% and 10.9% and 31.4% | 12.4% and 13.6% | -6.05 | 2.65 | 4.88 | -2.64
CN(CCOc1cccc(CNC(=O)C2CC2)c1)C1CCOCC1 | -3.16 | 0 | 2.77 | -1.13 | 4.44 | 3.33 | -3.45% | – | -3.27 | -0.529 | 2.44 | 0.329
O=C(Cc1ccsc1)NCC1OCCc2cn(CC3CC3)nc21 (stereo not given) | -2.34 | 7.79 | 4.36 | -0.104 | -3.06 | 4.52 | 9.92% | – | 10.1 | 8.47 | 8.97 | -0.722
CC(=O)N1CCCC1c1nccnc1Nc1cccc(C)n1 (stereo not given) | -1.59 | -5.33 | 11.9 | 5.31 | -1.57 | 0.699 | 1.15% | – | -9.62 | -1.06 | 1.28 | 4.34
Cc1ccc(S(=O)(=O)N2CCc3nc(C4CCNCC4)ncc3C2)cc1 | -3.69 | 9.46 | -15.7 | 1.15 | 2.77 | -4.41 | 21.6% and 22.5% and 38.9% | 8.48% and 9.51% | 9.56 | 17.2 | 24.7 | -21.4
CN1CC(=O)N(c2cccc(F)c2)CC12CCN(S(C)(=O)=O)C2 (stereo not given) | -4.45 | 10.8 | 2.57 | 0.944 | -1.07 | 3.5 | 18.8% | – | -6.25 | 4.32 | 10.3 | -1.22
Cc1ccc(-c2nc(CN3CCC(C(=O)N(C)C)CC3)cs2)o1 | -3.42 | -1.27 | -1.3 | -4.8 | -0.103 | -1.94 | 38.5% and 41.6% and 46.1% | 21.6% and 19.9% | 21.9 | 12.5 | 22.8 | -29.5
Cc1cc2nc(SCC(=O)N3CCCC3)n(-c3ccccc3)c(=O)c2[nH]1 | -2.59 | 2.63 | 7.28 | -3.44 | -3.02 | 9.47 | 19.6% | – | -5.99 | 6.38 | 2.6 | -5.49
